Experimental data: the supplement of paper PMC10849652
The full data set covers some 7,900 targets. This sample favours those with a hit. About 0.6% of all pairs of compound and target were hits.

Experiments:
Assay in all cases: log2 fold change, soluble protein after heating vs DMSO (PISA); higher = thermal stabilisation; K562 cells, 10 uM, 30 min; active = over 0.2 and 3.5 SD of the protein, either way, in both replicates (recomputed)
[1] = compound: C1COCCN1CCN2C3=CC=CC=C3N=C2NC(=O)C4=CC(=CC=C4)[N+](=O)[O-] [IRAK-1-4 Inhibitor I]
In short: (§1)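 Soluble protein was defined as the supernatant after 21,000xg for 90 min. It came from K562 cells at 2×10^6 cells/mL given 10 μM compound for 30 min, heated in aliquots for 3 min across 48°C-58°C, pooled, and extracted in PBS with 0.5% NP-40 at 4°C, and was quantified by TMTpro 16plex LC-MS/MS with equalised channel sums. Thermal stability against control samples, from duplicates, is reported as log2 fold change.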

[2] = compound: C=CC(=O)N1CCC[C@@H](n2nc(-c3ccc(Oc4ccccc4)cc3)c3c(N)ncnc32)C1 [ibrutinib]
In short: as §1

[3] = compound: CC(=O)c1cnc2ccc(-c3cc(Cl)c(O)c(Cl)c3)nc2c1N[C@H]1CC[C@H](CN(C)C)CC1
In short: as §1

[4] = compound: CC(C)(C)Cn1c(N)nc2ccc(-c3[nH]c(C(C)(C)C)nc3-c3ccc(F)cc3)nc21 [ralimetinib]
In short: as §1

[5] = compound: CC(C)(O)CC(=O)NCCn1ccc2ncnc(Nc3ccc(Oc4cccc(C(F)(F)F)c4)c(Cl)c3)c21
In short: as §1

[6] = compound: CC(C)C1=C2N=C(C=C(N2N=C1)NCC3=CC=CC=C3)NCCCCCCN
In short: as §1

[7] = compound: CC(C)C[C@@H](C=O)NC(=O)[C@H](CC(C)C)NC(=O)[C@H](CC(C)C)NC(=O)OCc1ccccc1
In short: as §1

[8] = compound: CC(C)N(C[C@H]1O[C@@H](n2cnc3c(N)ncnc32)[C@H](O)[C@@H]1O)[C@H]1C[C@@H](CCc2nc3cc(C(C)(C)C)ccc3[nH]2)C1 [pinometostat]
In short: as §1

[9] = compound: CC1=C(C(CC(=O)N1)C2=CC=C(C=C2)C(F)(F)F)C(=O)NC3=C(C=C4C(=C3)C=NN4)F
In short: as §1

[10] = compound: CC1=C(C2=C(C=C1)C(=O)C3=CC=CC=C3N2CCCN)C
In short: as §1

Measured: log2 fold change

CCDC9 (UniProt Q9Y3X0)
Sequence of UniProt Q9Y3X0 (Q9Y3X0 whole entry, looked up): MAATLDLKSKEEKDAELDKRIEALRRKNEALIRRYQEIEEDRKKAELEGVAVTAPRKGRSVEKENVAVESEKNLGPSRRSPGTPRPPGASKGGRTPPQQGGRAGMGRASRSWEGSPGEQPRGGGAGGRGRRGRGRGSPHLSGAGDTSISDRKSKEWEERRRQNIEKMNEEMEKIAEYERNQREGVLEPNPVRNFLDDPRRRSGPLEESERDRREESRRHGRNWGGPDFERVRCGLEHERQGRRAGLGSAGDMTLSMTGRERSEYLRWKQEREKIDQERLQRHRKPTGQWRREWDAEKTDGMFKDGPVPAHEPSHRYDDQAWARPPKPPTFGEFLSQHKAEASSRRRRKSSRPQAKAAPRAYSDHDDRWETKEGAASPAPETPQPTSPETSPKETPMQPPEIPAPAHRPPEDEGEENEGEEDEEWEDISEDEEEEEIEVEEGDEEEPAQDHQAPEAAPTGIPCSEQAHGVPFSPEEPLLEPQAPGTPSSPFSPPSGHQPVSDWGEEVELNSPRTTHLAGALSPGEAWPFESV
active: [10] 0.296
inactive: [1] -0.05 | [2] 0.078 | [3] 0.173 | [4] 0.031 | [5] 0.053 | [6] 0.105 | [7] 0.087 | [8] -0.024 | [9] 0.021

CNDP2 (UniProt Q96KP4)
inactive: [1] 0.098 | [2] 0.002 | [3] -0.01 | [4] 0.07 | [5] -0.005 | [6] -0.011 | [7] -0.029 | [8] -0.035 | [9] -0.011 | [10] 0.042

CERS2 (UniProt Q96G23)
inactive: [1] 0.06 | [2] -0.013 | [3] 0.125 | [4] -0.026 | [5] -0.176 | [7] 0.034 | [8] 0.042 | [9] 0.003 | [10] -0.04
active: [6] -0.425

CPQ (UniProt Q9Y646)
inactive: [1] 0.095 | [2] 0.01 | [3] -0.034 | [4] -0.011 | [5] 0.003 | [6] 0.049 | [7] -0.032 | [8] 0.007 | [9] 0.023 | [10] 0.006

CAMK2G isoform 6 (UniProt Q13555)
Sequence of UniProt Q13555 (Q13555 whole entry, looked up): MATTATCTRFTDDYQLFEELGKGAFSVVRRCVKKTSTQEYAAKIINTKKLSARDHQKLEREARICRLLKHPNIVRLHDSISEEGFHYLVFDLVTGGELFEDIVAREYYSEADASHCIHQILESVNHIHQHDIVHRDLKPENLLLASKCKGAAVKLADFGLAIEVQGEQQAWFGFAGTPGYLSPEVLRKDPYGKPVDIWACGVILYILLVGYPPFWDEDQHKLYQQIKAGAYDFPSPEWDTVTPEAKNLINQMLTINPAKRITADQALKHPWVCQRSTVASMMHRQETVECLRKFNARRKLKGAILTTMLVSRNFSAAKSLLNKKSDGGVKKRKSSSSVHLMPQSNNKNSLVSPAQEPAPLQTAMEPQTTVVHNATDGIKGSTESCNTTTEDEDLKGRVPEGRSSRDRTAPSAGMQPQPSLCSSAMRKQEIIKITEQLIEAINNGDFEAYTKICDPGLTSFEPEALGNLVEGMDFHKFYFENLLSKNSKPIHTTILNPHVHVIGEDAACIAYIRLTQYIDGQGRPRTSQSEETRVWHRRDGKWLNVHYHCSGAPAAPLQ
inactive: [1] -0.008 | [2] 0.004 | [3] 0.181 | [4] 0.118 | [5] 0.039 | [6] -0.016 | [7] 0.038 | [8] 0.067 | [9] -0.075 | [10] 0.063

CASC3 (UniProt O15234)
inactive: [1] -0.014 | [2] 0.1 | [4] 0.07 | [5] -0.023 | [6] 0.411 | [7] -0.036 | [8] -0.005 | [9] 0.012 | [10] 0.206
active: [3] 0.582

CDK4 (UniProt P11802)
Sequence of UniProt P11802 (P11802 whole entry, looked up): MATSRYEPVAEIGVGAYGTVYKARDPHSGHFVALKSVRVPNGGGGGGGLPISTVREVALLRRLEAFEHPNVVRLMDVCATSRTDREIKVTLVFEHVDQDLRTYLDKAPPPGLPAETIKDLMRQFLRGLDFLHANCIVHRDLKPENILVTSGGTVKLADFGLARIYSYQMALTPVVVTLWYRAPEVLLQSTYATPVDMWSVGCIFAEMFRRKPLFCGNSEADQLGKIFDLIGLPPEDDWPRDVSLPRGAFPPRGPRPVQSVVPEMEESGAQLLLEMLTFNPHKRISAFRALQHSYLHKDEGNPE
inactive: [1] 0.001 | [2] -0.004 | [4] 0.054 | [5] -0.098 | [6] -0.333 | [7] 0.105 | [8] 0.081 | [9] -0.069
active: [3] 0.685

CSE1L (UniProt P55060)
inactive: [1] 0.001 | [2] -0.028 | [3] 0.033 | [4] -0.011 | [5] -0.144 | [6] -0.145 | [7] -0.029 | [8] -0.027 | [9] -0.008 | [10] -0.02

CDC42SE1 (UniProt Q9NRR8)
Sequence of UniProt Q9NRR8 (Q9NRR8 whole entry, looked up): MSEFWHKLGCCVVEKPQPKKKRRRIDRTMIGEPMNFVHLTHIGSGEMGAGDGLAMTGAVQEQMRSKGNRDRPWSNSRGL
inactive: [1] 0.066 | [2] 0.049 | [3] -0.004 | [4] 0.021 | [5] 0.042 | [6] -0.111 | [7] 0.074 | [8] 0.11 | [9] 0.282 | [10] 0.015

COPS3 (UniProt Q9UNS2)
inactive: [1] 0.029 | [2] 0.011 | [3] -0.023 | [4] -0.096 | [5] -0.014 | [6] 0.028 | [7] -0.065 | [8] -0.046 | [9] -0.007 | [10] -0.003

COX15 (UniProt Q7KZN9)
Sequence of UniProt Q7KZN9 (Q7KZN9 whole entry, looked up): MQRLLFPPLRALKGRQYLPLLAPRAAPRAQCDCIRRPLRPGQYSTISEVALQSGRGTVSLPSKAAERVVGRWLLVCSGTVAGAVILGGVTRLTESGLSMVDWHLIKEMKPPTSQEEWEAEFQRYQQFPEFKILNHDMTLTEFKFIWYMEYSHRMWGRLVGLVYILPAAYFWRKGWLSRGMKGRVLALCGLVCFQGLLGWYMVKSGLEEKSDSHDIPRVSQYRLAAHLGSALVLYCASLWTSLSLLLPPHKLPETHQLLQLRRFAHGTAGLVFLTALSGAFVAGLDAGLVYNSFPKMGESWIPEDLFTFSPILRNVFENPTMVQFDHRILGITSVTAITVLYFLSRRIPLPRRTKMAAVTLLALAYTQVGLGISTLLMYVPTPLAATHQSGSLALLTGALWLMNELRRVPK
inactive: [1] 0.022 | [2] -0.04 | [3] 0.027 | [4] -0.03 | [5] -0.036 | [6] -0.04 | [7] 0.001 | [8] -0.022 | [9] -0.004 | [10] 0.008

CCZ1 (UniProt P86791)
inactive: [1] 0.063 | [2] -0.001 | [3] -0.039 | [4] -0.051 | [5] -0.05 | [7] 0.025 | [8] 0.012 | [9] -0.007 | [10] 0.006
active: [6] -0.287

CDK5RAP3 isoform 4 (UniProt Q96JB5)
inactive: [1] -0.051 | [2] -0.068 | [3] -0.005 | [4] -0.015 | [5] -0.062 | [6] -0.056 | [7] -0.002 | [8] 0.017 | [9] -0.031 | [10] 0.009

CCDC82 (UniProt Q8N4S0)
inactive: [1] -0.041 | [2] 0.022 | [3] -0.07 | [4] -0.023 | [5] 0.012 | [6] 0 | [7] 0.028 | [8] -0.019 | [9] 0.108
active: [10] -0.65

CRLF3 (UniProt Q8IUI8)
inactive: [1] 0 | [2] -0.047 | [3] -0.079 | [4] 0.008 | [5] -0.122 | [6] -0.166 | [7] 0.013 | [8] -0.001 | [9] 0.015 | [10] -0.035

CNTN4 (UniProt Q8IWV2)
inactive: [1] 0.049 | [2] 0.023 | [3] 0.065 | [4] 0.025 | [5] -0.108 | [6] 0.195 | [7] 0.044 | [8] -0.027 | [9] -0.014 | [10] 0.137

CBX5 (UniProt P45973)
inactive: [1] -0.076 | [2] 0.002 | [3] -0.102 | [4] -0.002 | [5] 0.056 | [6] -0.067 | [7] -0.001 | [8] -0.058 | [9] -0.024
active: [10] -0.545

CCNK isoform 4 (UniProt O75909)
inactive: [1] -0.143 | [2] 0.02 | [3] -0.058 | [4] 0.031 | [5] -0.007 | [6] -0.008 | [7] 0.045 | [8] 0.15 | [9] -0.046 | [10] -0.047

CNOT4 isoform 6 (UniProt O95628)
Sequence of UniProt O95628 (O95628 whole entry, looked up): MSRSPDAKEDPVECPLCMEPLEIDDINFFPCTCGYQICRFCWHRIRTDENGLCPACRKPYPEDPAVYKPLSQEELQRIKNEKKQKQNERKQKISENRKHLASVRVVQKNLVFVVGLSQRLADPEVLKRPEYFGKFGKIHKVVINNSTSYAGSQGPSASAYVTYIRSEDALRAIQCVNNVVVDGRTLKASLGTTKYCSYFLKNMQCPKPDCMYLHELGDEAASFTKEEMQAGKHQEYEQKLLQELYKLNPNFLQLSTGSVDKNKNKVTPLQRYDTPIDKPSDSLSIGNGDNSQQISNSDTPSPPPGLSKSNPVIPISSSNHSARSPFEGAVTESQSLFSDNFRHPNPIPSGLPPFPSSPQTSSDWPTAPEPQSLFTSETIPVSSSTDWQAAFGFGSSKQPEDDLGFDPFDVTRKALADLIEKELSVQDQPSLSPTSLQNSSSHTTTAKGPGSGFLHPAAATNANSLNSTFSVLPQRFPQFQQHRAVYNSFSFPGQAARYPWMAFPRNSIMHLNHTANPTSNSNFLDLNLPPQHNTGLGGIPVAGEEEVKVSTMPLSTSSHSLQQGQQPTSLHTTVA
inactive: [1] 0.044 | [2] 0.016 | [3] -0.062 | [4] -0.048 | [5] 0.002 | [6] 0.038 | [7] -0.019 | [8] -0.025 | [9] 0.018 | [10] 0.051

CIT isoform 4 (UniProt O14578)
inactive: [1] -0.013 | [2] -0.057 | [4] -0.008 | [5] -0.077 | [6] -0.021 | [7] 0.045 | [8] -0.005 | [9] 0.045 | [10] 0.118
active: [3] -0.462

CBR1 (UniProt P16152)
Sequence of UniProt P16152 (P16152 whole entry, looked up): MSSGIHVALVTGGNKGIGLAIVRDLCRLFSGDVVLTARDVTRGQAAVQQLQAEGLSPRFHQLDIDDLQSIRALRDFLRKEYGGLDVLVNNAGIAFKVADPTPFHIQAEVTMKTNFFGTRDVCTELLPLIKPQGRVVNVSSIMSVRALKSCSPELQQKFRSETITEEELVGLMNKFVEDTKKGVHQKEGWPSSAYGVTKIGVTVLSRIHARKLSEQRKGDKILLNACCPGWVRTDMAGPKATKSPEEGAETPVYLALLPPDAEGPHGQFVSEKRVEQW
inactive: [1] 0.023 | [2] 0.009 | [3] 0.031 | [4] 0.097 | [5] -0.007 | [6] 0.061 | [7] -0.088 | [8] -0.035 | [9] -0.009 | [10] 0.028

CA1 (UniProt P00915)
inactive: [1] 0.068 | [2] -0.02 | [3] 0.003 | [4] 0.017 | [5] -0.031 | [6] 0.119 | [7] -0.011 | [8] -0.006 | [9] -0.019 | [10] -0.043

CDAN1 (UniProt Q8IWY9)
active: [10] -0.398
inactive: [1] 0.057 | [2] -0.001 | [3] -0.044 | [4] -0.036 | [5] -0.168 | [6] -0.051 | [7] -0.006 | [8] 0.026 | [9] 0.009

CDKN2AIP (UniProt Q9NXV6)
inactive: [1] -0.057 | [2] 0.039 | [3] 0.062 | [4] 0.059 | [5] 0.01 | [6] 0.056 | [7] -0.04 | [8] 0.032 | [9] -0.056
active: [10] 0.241

CEMIP2 (UniProt Q9UHN6)
Sequence of UniProt Q9UHN6 (Q9UHN6 whole entry, looked up): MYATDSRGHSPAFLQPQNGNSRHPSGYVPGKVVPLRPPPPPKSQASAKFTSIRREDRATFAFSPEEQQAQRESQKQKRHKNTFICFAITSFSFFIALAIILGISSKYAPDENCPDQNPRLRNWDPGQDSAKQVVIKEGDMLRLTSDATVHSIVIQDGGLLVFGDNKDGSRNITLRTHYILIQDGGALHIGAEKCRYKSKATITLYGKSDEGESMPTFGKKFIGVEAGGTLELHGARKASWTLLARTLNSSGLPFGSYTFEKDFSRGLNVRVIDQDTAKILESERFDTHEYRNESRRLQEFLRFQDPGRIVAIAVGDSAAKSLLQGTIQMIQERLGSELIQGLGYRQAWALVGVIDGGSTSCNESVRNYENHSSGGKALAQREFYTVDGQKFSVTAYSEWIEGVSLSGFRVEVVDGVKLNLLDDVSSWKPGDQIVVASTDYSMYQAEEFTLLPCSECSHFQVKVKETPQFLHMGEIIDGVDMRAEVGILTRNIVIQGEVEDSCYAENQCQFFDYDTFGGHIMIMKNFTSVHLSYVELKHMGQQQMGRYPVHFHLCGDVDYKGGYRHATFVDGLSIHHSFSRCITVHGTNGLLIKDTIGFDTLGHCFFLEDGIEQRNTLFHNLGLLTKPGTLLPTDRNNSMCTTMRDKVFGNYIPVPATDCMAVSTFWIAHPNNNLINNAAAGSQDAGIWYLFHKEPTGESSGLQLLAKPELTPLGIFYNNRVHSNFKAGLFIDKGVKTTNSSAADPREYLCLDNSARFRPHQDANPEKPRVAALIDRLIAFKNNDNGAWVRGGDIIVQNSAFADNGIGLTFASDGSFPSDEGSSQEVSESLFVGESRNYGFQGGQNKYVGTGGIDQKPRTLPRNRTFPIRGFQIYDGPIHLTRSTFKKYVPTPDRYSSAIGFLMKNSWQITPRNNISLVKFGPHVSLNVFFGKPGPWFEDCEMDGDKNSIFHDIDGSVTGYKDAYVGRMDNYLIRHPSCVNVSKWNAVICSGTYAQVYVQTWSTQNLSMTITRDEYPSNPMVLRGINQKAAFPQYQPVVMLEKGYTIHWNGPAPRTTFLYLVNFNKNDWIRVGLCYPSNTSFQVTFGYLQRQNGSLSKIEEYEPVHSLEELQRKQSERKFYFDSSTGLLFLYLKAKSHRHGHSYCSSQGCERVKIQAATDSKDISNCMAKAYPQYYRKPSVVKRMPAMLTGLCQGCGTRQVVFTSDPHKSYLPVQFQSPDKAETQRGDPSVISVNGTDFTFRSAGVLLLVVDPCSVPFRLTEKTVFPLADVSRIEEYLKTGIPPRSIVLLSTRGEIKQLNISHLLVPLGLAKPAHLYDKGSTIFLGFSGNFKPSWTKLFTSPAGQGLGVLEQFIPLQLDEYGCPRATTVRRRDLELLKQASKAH
inactive: [1] 0 | [2] 0.096 | [3] -0.045 | [4] -0.023 | [5] -0.026 | [6] 0.122 | [7] 0.11 | [8] -0.035 | [9] -0.211 | [10] 0.057

CBS (UniProt P35520)
inactive: [1] 0.044 | [2] -0.007 | [3] 0.008 | [4] -0.01 | [5] 0.027 | [6] 0.036 | [7] -0.013 | [8] -0.048 | [9] 0.034 | [10] 0.001

CD151 (UniProt P48509)
Sequence of UniProt P48509 (P48509 whole entry, looked up): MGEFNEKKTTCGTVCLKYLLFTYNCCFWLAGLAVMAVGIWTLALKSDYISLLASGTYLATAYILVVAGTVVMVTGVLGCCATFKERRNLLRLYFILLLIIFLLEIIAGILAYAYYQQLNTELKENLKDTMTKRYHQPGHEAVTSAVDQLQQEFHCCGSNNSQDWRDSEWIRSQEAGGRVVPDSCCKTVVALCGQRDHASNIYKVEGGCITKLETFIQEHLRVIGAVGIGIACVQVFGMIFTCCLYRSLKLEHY
inactive: [1] -0.077 | [2] 0.012 | [3] 0.025 | [4] 0.013 | [5] -0.021 | [6] -0.017 | [7] 0.027 | [8] -0.054 | [9] 0.082 | [10] 0.083

CDC42BPA isoform 6 (UniProt Q5VT25)
inactive: [1] -0.025 | [2] -0.09 | [4] 0.094 | [5] -0.02 | [6] -0.193 | [7] 0.043 | [8] 0.029 | [9] -0.192 | [10] 0.132
active: [3] -1.07

CHCHD2 (UniProt Q9Y6H1)
inactive: [1] 0.009 | [2] 0.067 | [3] 0.022 | [4] -0.035 | [5] -0.017 | [6] 0.095 | [7] -0.071 | [8] -0.068 | [9] 0.144 | [10] -0.004

CAMKK2 (UniProt Q96RR4)
Sequence of UniProt Q96RR4 (Q96RR4 whole entry, looked up): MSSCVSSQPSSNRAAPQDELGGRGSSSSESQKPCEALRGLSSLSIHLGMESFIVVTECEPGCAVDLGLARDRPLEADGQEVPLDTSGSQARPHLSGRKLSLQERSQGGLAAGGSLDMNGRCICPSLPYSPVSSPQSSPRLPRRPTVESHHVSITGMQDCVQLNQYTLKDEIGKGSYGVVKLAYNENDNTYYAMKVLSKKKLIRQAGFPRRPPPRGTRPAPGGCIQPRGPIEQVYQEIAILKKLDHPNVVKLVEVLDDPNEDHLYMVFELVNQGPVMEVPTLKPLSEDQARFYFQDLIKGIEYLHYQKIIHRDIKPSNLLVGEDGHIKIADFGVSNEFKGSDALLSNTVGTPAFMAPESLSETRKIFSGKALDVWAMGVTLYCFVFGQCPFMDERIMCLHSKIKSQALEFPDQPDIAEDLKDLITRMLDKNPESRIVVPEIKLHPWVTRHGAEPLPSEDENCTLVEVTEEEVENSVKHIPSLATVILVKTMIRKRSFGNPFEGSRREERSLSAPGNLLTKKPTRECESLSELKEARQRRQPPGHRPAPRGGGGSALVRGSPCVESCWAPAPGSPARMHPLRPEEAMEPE
inactive: [1] -0.05 | [2] -0.069 | [3] 0.131 | [4] -0.117 | [5] 0.002 | [6] 0.069 | [7] -0.052 | [8] 0.142 | [9] 0.039 | [10] -0.025
